The supplement of paper PMC12669032

These compounds were tested on Streptococcus salivarius (assay: growth AUC relative to DMSO control (median of replicates) (fraction); higher = more growth (less inhibition), active = hit call of the paper). Details: 20 µM; 24 h;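 active = AUC reduced over 20% with Padj below 0.05 in at least 2 of 3 replicates; inactive = otherwise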.
How it was run: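 Area under the growth curve was normalised to the plate median of solvent-only wells, or to row and column medians on the industrial chemical plate. Growth curves came from anaerobic gut bacterial monocultures in mGAM at 37 °C, seeded at OD600 0.05 with 20 µM compound (1% DMSO), and read at OD600 hourly for 24 h with the minimum OD set to 0. The value is the median of three biological replicates grown on separate days.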

Growth AUC, inactive:
CC(C)c1cccc2c(=O)c3ccccc3sc12 1.05, N#Cc1ccc(CC(=NNC(=O)Nc2ccc(OC(F)(F)F)cc2)c2cccc(C(F)(F)F)c2)cc1 (mixture of isomers) 1.02, O=[N+]([O-])c1ccc(O)cc1 1, Cc1nn(C)c(Oc2ccccc2)c1/C=N/OCc1ccc(C(=O)OC(C)(C)C)cc1 0.993, CCOC(=O)C(C)N(C(=O)c1ccccc1)c1ccc(Cl)c(Cl)c1 (centres undefined) 0.947, CCCC(C)(C)C(=O)Nc1ccc(Cl)cc1 0.963, O=C(O)COc1cc(N2C(=O)C3=C(CCCC3)C2=O)c(F)cc1Cl 0.977, CCOC(=O)C(C)Oc1ccc(Oc2cnc3cc(Cl)ccc3n2)cc1 (centres undefined) 1.05, CCOC(=O)/C(Cl)=C/c1cc(N2C(=O)C3=C(CCCC3)C2=O)ccc1Cl 0.96, [O-][n+]1nc(-n2ccnc2)nc2ccc(Cl)cc21 1, C#CC(C)N(C)C(=O)Nc1ccc(Cl)cc1 (centres undefined) 0.993, CC(C)N(C(=O)C(=O)O)c1ccccc1 1.02, COCCN(C(=O)CO)c1c(C)cccc1C(=O)O 0.965, CCCCOCCOC(=O)COc1nc(Cl)c(Cl)cc1Cl 0.998, COC(=O)c1csc(C)c1S(=O)(=O)NC(=O)n1nc(OC)n(C)c1=O 0.931, CC(=O)CC(c1ccccc1)c1c(O)c2ccccc2oc1=O (centres undefined) 1, CCCCCCCCOC(=O)COc1cc(Cl)c(Cl)cc1Cl 0.875, O=C(O)COc1ccc(Cl)cc1CO 0.932, Cl.NCCO/C=C/[C@H](N)C(=O)O 1.05, O=C(O)Cc1c[nH]c2ccccc12 1.01, COc1cc(Cl)ccc1Oc1ccc(Cl)cc1Cl 1.05, O=C(O)Cc1c(Cl)ccc(Cl)c1Cl 1.01, CCCNCCOc1c(Cl)cc(Cl)cc1Cl 0.964, S=C([S-])NCCNC(=S)[S-].[Mn+2] 1.07, O=C(O)c1ccc(Cl)cc1Cl 1, CCC/C(=N\OCC)C1=C(O)CC(C2CCCSC2)CC1=O (centres undefined) 0.974, COc1ccccc1C(=O)NS(=O)(=O)c1ccc(C(=O)NC2CC2)cc1 1.01, O.O.O=[N+]([O-])c1ccc([O-])cc1.[Na+] 1.05, CC(C)COC(=O)COc1cc(Cl)c(Cl)cc1Cl 0.958, C=CCc1ccc(O)c(OC)c1 0.975, CC(C)N(C(=O)CS(=O)(=O)[O-])c1ccccc1.[Na+] 0.997, Nc1ccc(S(=O)(=O)Nc2nccs2)cc1 1.02, C=CCO/N=C(\CCC)C1=C([O-])CC(C)(C)C(C(=O)OC)C1=O.[Na+] (centres undefined) 1.02, FC(F)(F)c1cccc(C(c2ccccc2)(c2ccccc2)n2cncn2)c1 0.94, CC(C)N(C(=O)CS(=O)(=O)[O-])c1ccc(F)cc1.[Na+] 0.973, CCNc1nc(N)nc(Cl)n1 1.03, COC(=O)c1cccc(C)c1S(=O)(=O)NC(=O)Nc1nc(OCC(F)(F)F)nc(N(C)C)n1 0.984, CC(=O)Nc1cc(NS(=O)(=O)C(F)(F)F)c(C)cc1C 1, CC(C)(SC(=O)N1CCCCC1)c1ccccc1 0.98
